Measurements: PubChem BioAssay AID2546 (National Center for Advancing Translational Sciences (NCATS), 2010)
Out of some 310,000 compounds screened, about 11,000 (3.5%) were called active. Roughly 8% stayed inconclusive and do not appear here. The call rests on the fitted dose curve; in most records, active means well fitted inhibition curve with a large enough effect; inconclusive means small, poorly fitted or top-dose-only effect, or effect the other way; inactive means flat fitted curve, though single readings scatter. The list comes from a sample in which actives are over-represented; it also holds similar structures and randomly drawn compounds.

Assay: VP16 counterscreen qHTS for inhibitors of ROR gamma transcriptional activity;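 further: Gal4-VP16 expression switched on by copper sulfate through the metallothionein promoter; nearly all actives have a fitted effect of over 50% in size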
Settings: Drosophila S2 Gal4-VP16 UAS-luciferase, luminescence, 20 h; series mostly up to 53.6 µM; activity, negative = inhibition: at the top concentration
On the % scale 0 is the no-effect control and ±100 the full control effect; potency means the concentration at half of the fitted maximal effect.

Structure (SMILES) | activity, negative = inhibition | Potency
Cn1ccnc1SCC(=O)Nc1ccc2c(c1)OCCO2 | 13.4% (inactive) | 
O=C(Nc1ccccc1)/C(=C/c1ccc([N+](=O)[O-])cc1)NC(=O)c1ccccc1 | -5.61% (inactive) | 
C=CCOc1ccc(/C=C2/C(=O)ON=C2C)cc1OCC | -4.21% (inactive) | 
CCC1C/C(=C/c2cccs2)C(=O)/C(=C/c2cccs2)C1 (configuration not stated) | -6.69% (inactive) | 
CCOC(=O)C1CN(S(=O)(=O)c2ccc(OC)cc2)c2cc(Cl)ccc2O1 (configuration not stated) | -20.3% (inactive) | 
CCN(Cc1ccncc1)C(=O)CCc1ccccc1 | 2.93% (inactive) | 
CCC(C)C(=O)Nc1ccccc1N1CCN(c2ccc(F)cc2)CC1 (configuration not stated) | 0.0709% (inactive) | 
O=C(Cc1c[nH]c2ccccc12)N/N=C/c1cccc(F)c1 | -5.87% (inactive) | 
CC(c1ccccn1)N(C)C(=O)c1ccc2nc(Cc3cccc(Cl)c3)oc2c1 (configuration not stated) | 8.69% (inactive) | 
Cc1nn(C(C)(C)C)c(OC(=O)CC(C)C)c1S(=O)(=O)c1ccccc1 | 5.08% (inactive) | 
Cc1ccc(/C=N/NC(=S)NC2CCCCC2)o1 |  | 2 µM (active)
Cc1ccc(OCC(=O)Nc2ccc3oc(=O)ccc3c2)cc1C | 6.56% (inactive) | 
Cc1ccc(NC(=S)N(CCCN2CCC(C)CC2)Cc2ccco2)cc1 | 2.2% (inactive) | 
CCCn1c(CCNc2nc(-c3ccc(OC)cc3)cs2)nc2ccccc21 | -4.87% (inactive) | 
O=C(c1ccc(Cl)cc1)N1N=C(c2ccccn2)CC1(O)C(F)(F)F (configuration not stated) |  | 4.47 µM (active)
O=C(Nc1nnc(C2COc3ccccc3O2)o1)c1ccc(F)cc1 (configuration not stated) |  | 0.562 µM (active)
CC1COc2ccccc2N1C(=O)c1ccc(F)cc1 (configuration not stated) | 8.51% (inactive) | 
CN(C)CCNC(=O)c1[nH]nc2c1CCc1ccccc1-2 | 25.4% (inactive) | 
O=C(CC1CCCCC1)NCc1ccccc1 | 24% (inactive) | 
CCN1CCc2c(C#N)c(NCc3ccccc3)nc(NCCO)c2C1 | 3.4% (inactive) | 
Cn1cccc1-c1nc2ccccc2n1C | -16.5% [at 10 µM] (inactive) | 
CCn1c(SCC(=O)Nc2ccc(Br)cc2)nc2sc3c(c2c1=O)CCN(C)C3 | 6.53% (inactive) | 
Cc1c(NC(=S)NCc2ccc(F)cc2)cccc1[N+](=O)[O-] |  | 15.8 µM (active)
Cc1ccc(C(=O)CSc2nnc(Cn3nnc4ccccc43)n2C)cc1 | 15.3% (inactive) | 
Cc1ccc(OCc2nc3ccccc3n2C)cc1 | -21.6% (inactive) | 
COc1ccc(NC(=O)N2CCC(Cc3ccccc3)CC2)cc1 | 4.74% (inactive) | 

Structure (SMILES) | activity, negative = inhibition | Potency
CCN(CC(=O)NCCCN1CCOCC1)S(=O)(=O)c1cc(Cl)ccc1Cl | 8.86% (inactive) | 
Cc1ccc(S(=O)(=O)CC(=O)Nc2nnc(C)s2)cc1 | 0.532% (inactive) | 
O=C(NCCS(=O)(=O)N1CCN(c2ccccc2F)CC1)c1ccc(Br)o1 | 1.1% (inactive) | 
CCCN1C2CCCC1CC(NC(=O)NC13CC4CC(CC(C4)C1)C3)C2 (configuration not stated) | -1.88% (inactive) | 
CCOC(=O)c1ccccc1NS(=O)(=O)c1c(C)nc2sccn2c1=O | -4.73% (inactive) | 
O=C(NCCCO)c1cc2c([nH]c3ccccc32)c(-c2ccc(F)cc2)n1 | -2.48% (inactive) | 
COc1ccc(NC(=S)NCCN2CCC(C)CC2)cc1 | -17.1% (inactive) | 
O=C1CCN(CCc2ccccc2)CCN1CCOc1ccccc1 | 7.5% (inactive) | 
C=CCn1cc(Cl)cc(C(=O)Nc2ccccc2)c1=O | 9.09% (inactive) | 
Cc1cc2nc(-c3ccc(NC(=O)c4cccnc4)cc3)oc2cc1C | 0.702% (inactive) | 
O=[N+]([O-])c1ccc(O)c(/C=N/Nc2ccccc2[N+](=O)[O-])c1 | -15% (inactive) | 
Cc1cc2ccccc2n1CCC(=O)O | 4.81% (inactive) | 
CC1CC(C)CN(CCOc2cccc3ccccc23)C1 (configuration not stated) | 0.773% (inactive) | 
CC(=O)NCC(=O)NC1CCCc2c1cnn2-c1ccccc1F (configuration not stated) | -5.41% (inactive) | 
O=C1C=C(c2ccc(Cl)cc2)C(=O)N1Nc1ccccc1 |  | 3.98 µM (active)
COC(=O)CNC(=O)c1cc(-c2ccncc2)nc2ccccc12 |  | inactive
CN(C)CCSc1nc(N)c2c3c(sc2n1)COC(C)(C)C3 | -8.2% (inactive) | 
CCC1CCCCN1C(=O)CSc1nc2c(c(=O)n1C)SC(C)C2 (configuration not stated) | 20% (inactive) | 
COCCN(CCOC)S(=O)(=O)c1ccc(/C(O)=C(\C#N)c2nc3ccccc3[nH]2)cc1 | 25.6% (inactive) | 
C=CCn1c(C)cc(C2=NNC(=NCC)SC2)c1C |  | 1 µM (active)
COc1ccc(N2C(=O)CNC2=S)cc1 | -1.96% (inactive) | 
CC(C)c1nc2cc(C(=O)NC(C)c3cnn(C)c3)ccc2o1 (configuration not stated) | 25.6% (inactive) | 
C/C(=N/NC(=S)Nc1ccccc1)c1ccc2c(c1)OCO2 |  | 4.47 µM (active)
CC(NC(=S)Nc1ccccc1)C1COc2ccccc2O1 (configuration not stated) |  | 5.01 µM (active)
O=[N+]([O-])c1ccc2c(c1)Nc1nc3ccccc3nc1N2 | 5.07% (inactive) | 
CCOC(=O)C1CCCN(S(=O)(=O)c2ccc(-n3cnnn3)c(C)c2)C1 (configuration not stated) | 13.5% (inactive) | 

Structure (SMILES) | activity, negative = inhibition | Potency
CCc1ccc(NC2Nc3cc(C)nn3S2)cc1 (configuration not stated) |  | 5.01 µM (active)
Cn1sc(NC(=O)c2ccccc2)nc1=O | 1.42% (inactive) | 
Cc1cccc(OC(C)C(=O)N2CCc3ccccc3C2)c1 (configuration not stated) | -5.71% (inactive) | 
O=C(N/N=C/c1cccc([N+](=O)[O-])c1)c1ccncc1 | -2.67% (inactive) | 
COc1ccc(-n2nc(C(=O)NCC(=O)N3CCN(c4ccccc4OC)CC3)c3ccccc3c2=O)c(OC)c1 | -1.24% (inactive) | 
CCOC(=O)c1c(NC(=S)Nc2ccccc2)sc2c1CCN(C)C2 | -15.1% (inactive) | 
CC(C)(C)c1ccc(CCC2OCC(CN3CCOCC3)O2)cc1 (configuration not stated) |  | 4.47 µM (active)
Cc1ccc(S(=O)(=O)NC2CCCCCC2)cc1C(N)=O | -7.37% (inactive) | 
O=C(CNc1cccc(S(=O)(=O)N2CCCCC2)c1)Nc1ccccc1F | -17.1% (inactive) | 
Cc1ccsc1C(=O)OCC(=O)c1cc(C)n(CC2CCCO2)c1C (configuration not stated) |  | 7.08 µM (active)
COc1cccc(N(CC(=O)NC2CCCCCC2)S(=O)(=O)c2ccccc2)c1 | -3.26% (inactive) | 
CC(C)NS(=O)(=O)c1ccc(OCC(=O)NC2CCCCCC2)cc1 | -4.5% (inactive) | 
CCOC(=O)c1ccc(N2C(=O)CC(N(C)Cc3ccccc3)C2=O)cc1 (configuration not stated) | -0.343% (inactive) | 
CN(c1ccccc1)S(=O)(=O)c1ccc(Cl)c(C(=O)OCC(N)=O)c1 | 5.37% (inactive) | 
O=S(=O)(Cc1cc(Cl)nc(-c2cccnc2)n1)c1ccccc1 | -13.2% (inactive) | 
COc1ccc(NC(=O)NNC(=O)COc2cc(C)c(Cl)c(C)c2)c(OC)c1 | -14.3% (inactive) | 
Cc1nnc(NC(=O)C(c2ccccc2)c2ccccc2)s1 | 7.09% (inactive) | 
CC(NC(=S)Nc1ccc(OC(F)F)cc1)c1ccc(F)cc1 (configuration not stated) |  | 12.6 µM (active)
Cc1ccc(C2CCN(C(=S)Nc3cccc(Cl)c3)C2)cc1 (configuration not stated) |  | 12.6 µM (active)
O=C(COC(=O)c1ccc(Oc2ccccc2)cc1)Nc1nnc(-c2ccccc2)o1 |  | 5.62 µM (active)
CC1=C(C(N)=O)C(c2ccc(F)cc2)n2nc(CCCO)nc2N1 (configuration not stated) | 7.17% (inactive) | 
Cc1cc(C)n(CCNS(=O)(=O)c2ccc(Cl)cc2)n1 | -13.8% (inactive) | 
C[n+]1ccc(C(=O)NCc2ccccc2)cc1 | -9.88% (inactive) | 
c1csc(-c2nc(-c3ccncc3)no2)c1 | -4.55% (inactive) | 
COc1ccc(NC(=O)Cn2ncn3c(cc4ccccc43)c2=O)c(OC)c1OC | 0.993% (inactive) | 
CCc1ccc(-n2c(=S)sc3c(=O)n(-c4ccccc4OC)c(=S)[nH]c32)cc1 | -8.14% (inactive) | 

Structure (SMILES) | activity, negative = inhibition | Potency
C/C(=N\c1nc2ccccc2n1C)c1cc(Cl)ccc1O | -2.88% (inactive) | 
Cc1ccc(C)c(N2CCN(C(=O)CCCCCn3c(=S)[nH]c4ccc(N5CCOCC5)cc4c3=O)CC2)c1 |  | 5.62 µM (active)
Cc1csc(NC(=O)NC2(C(F)(F)F)Oc3ccccc3O2)n1 | 1.3% (inactive) | 
CC(C)(C)OC(=O)NNc1c2ccccc2nc2ccccc12 | -22.6% (inactive) | 
Cc1ccc(/C=N\n2c(-c3ccccc3)n[nH]c2=S)s1 |  | 8.91 µM (active)
O=C(Nc1cccc(C(F)(F)F)c1)c1cnccn1 | 12.2% (inactive) | 
O=c1cc(-c2ccc(O)cc2)oc2c(-c3cc(-c4cc(=O)c5c(O)cc(O)cc5o4)ccc3O)c(O)ccc12 | -14.7% (inactive) | 
CS(=O)(=O)N(CC(=O)N1CCOCC1)c1cccc(Cl)c1Cl | 0.519% (inactive) | 
CSc1c(SCc2ccccc2)cnn(Cc2ccccc2)c1=O |  | 7.08 µM (active)
COc1ccc(CN(C)C(=O)Cc2ccsc2)c(OC)c1OC | -2.7% (inactive) | 
O=C(O)C1CC=CCC1C(=O)Nc1ccccc1C(=O)N1CCN(c2ccccc2)CC1 (configuration not stated) | 13.5% (inactive) | 
Cc1cccc(N2CCN(C(=O)CN(C)S(=O)(=O)c3ccc4c(c3)CCC(=O)N4)CC2)c1C | -6.16% (inactive) | 
Cc1cc(-c2n[nH]c(=S)n2/N=C/c2ccco2)n[nH]1 | -4.55% (inactive) | 
Oc1ccccc1/C=N/n1c(-c2cccs2)n[nH]c1=S | -23.3% (inactive) | 
CCn1c(-c2ccncc2)n[nH]c1=S |  | 11.2 µM (active)
CCCCNC(=S)NNC(=O)c1cc(C)on1 |  | 11.2 µM (active)
Cc1cc(C)n(CC(O)COc2ccc(C(C)(C)C)cc2)n1 (configuration not stated) | 2.58% (inactive) | 
O=C(N/N=C/c1ccccc1O)C1CCCC1 |  | 0.562 µM (active)
O=C(NCc1ccc2c(c1)OCO2)c1cc(F)c(F)cc1Cl | -6.45% (inactive) | 
Cn1c(=O)[nH]c(=O)c2c1nc(N1CCN(C(c3ccccc3)c3ccccc3)CC1)n2CCO | -3.53% (inactive) | 
Cc1cccc(OCc2ccc(C(=O)Nc3ccc(F)cc3)cc2)c1 | -0.168% (inactive) | 
Cc1nonc1NC(=O)c1ccccc1Br | -14.3% (inactive) | 
O=C(N/N=C/c1cccc(Br)c1)c1ccc(N2CCCC2=O)cc1 | 3.2% (inactive) | 
COc1ccc(CCNC(=O)C2CCCN(S(=O)(=O)c3ccc(OC)cc3)C2)cc1 (configuration not stated) | -4.87% (inactive) | 
